Bioassay records from PubChem BioAssay.
Shown are actives, neighbours in structure and some others; about 1.6% of the full set was active somewhere.
MOR-DOR ag – OPRM1-OPRD1 heterodimerization agonism; P35372+P41143; cells, luminescence; activation, % at 9.3 µM; 340,000 tested, 0.3% active; in the data active means activation above about 18%;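 further: 0% = vehicle-treated cells and 100% = reference agonist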
MOR-DOR inv ag – inverse agonists of human mu-delta opioid receptor heterodimerization; P35372+P41143; cell-based MOR-DOR heterodimer luminescence, inverse agonism; inhibition, % at 9.3 µM; 340,000 tested, 0.21% active; AID 504357; in the data active means inhibition above about 22%, passing the limit was not always enough;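 further: 0% = cells with DMSO and 100% = wells without cells with DMSO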
HTR5A inv ag – inverse agonist of human HTR5A in OPRM1-OPRD1 counter-screen; 340,000 tested, 0.083% active; HTR5A cell line, luminescence, inverse agonism; inhibition, % at 9.3 µM; P47898; in the data active means inhibition mostly above about 23%, no sharp cut-off; inactive means mostly below about 18%;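 further: 0% = cells with DMSO and 100% = no-cell wells with DMSO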
Target sequence (P47898 whole entry, looked up): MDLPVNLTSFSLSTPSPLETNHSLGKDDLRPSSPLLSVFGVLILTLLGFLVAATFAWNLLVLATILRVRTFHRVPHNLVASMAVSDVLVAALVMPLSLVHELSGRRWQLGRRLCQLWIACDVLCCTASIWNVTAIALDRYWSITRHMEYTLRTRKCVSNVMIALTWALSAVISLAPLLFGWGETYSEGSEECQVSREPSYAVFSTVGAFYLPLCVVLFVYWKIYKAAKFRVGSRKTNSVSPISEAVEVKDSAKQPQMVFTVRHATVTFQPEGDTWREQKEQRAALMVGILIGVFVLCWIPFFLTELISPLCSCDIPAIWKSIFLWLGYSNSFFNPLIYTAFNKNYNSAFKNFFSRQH
HTR2A ag – mouse HTR2A agonism via beta-arrestin recruitment | P35363 | 360,000 tested, 0.66% active | AID 624169 | activation, % at 7.6 µM | CHO-K1 mHTR2A beta-arrestin complementation, luminescence; percent of 30 µM serotonin response;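 active means activation above a run cutoff, the mean activation of all tested compounds plus 3 SD, cut at about 14% in these data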;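 further: 0% = plate median of compound wells and 100% = 30 µM serotonin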
HTR5A ag – counter-screen for OPRM1-OPRD1 agonists: human HTR5A agonism | HTR5A agonist assay, luminescence, cell-based | P47898 | activation, % at 9.3 µM | AID 504692 | 340,000 tested, 0.61% active; in the data active means activation mostly above about 9.5%, no sharp cut-off; inactive means mostly below about 7.6%;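 further: 0% = cells with vehicle only and 100% = reference agonist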
OPRM1 ag – activates human mu opioid receptor in HTR2A counterscreen; 2,300 tested, 5.3% active; activation, % at 9.3 µM; U2OS OPRM1 beta-arrestin PathHunter, luminescence; DMSO 0%, DAMGO 9.3 µM 100%; AID 624380; shares compounds with HTR2A ag;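 active means mean activation above the mean of DMSO-only wells plus 3 SD, cut at about 0.5% in these data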
Target sequence (P35372 whole entry, looked up): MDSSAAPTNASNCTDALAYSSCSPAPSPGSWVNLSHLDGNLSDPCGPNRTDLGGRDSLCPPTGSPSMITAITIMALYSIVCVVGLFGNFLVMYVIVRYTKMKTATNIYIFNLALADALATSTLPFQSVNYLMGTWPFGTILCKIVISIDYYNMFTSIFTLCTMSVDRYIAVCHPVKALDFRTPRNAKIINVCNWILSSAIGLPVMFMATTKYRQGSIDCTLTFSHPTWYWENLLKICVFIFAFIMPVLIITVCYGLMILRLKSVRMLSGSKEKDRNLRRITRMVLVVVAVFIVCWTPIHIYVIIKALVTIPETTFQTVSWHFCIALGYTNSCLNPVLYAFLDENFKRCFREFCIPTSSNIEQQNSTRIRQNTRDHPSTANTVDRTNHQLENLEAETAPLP
m5-HT2A ag conf – mouse HTR2A agonism confirmed | shares compounds with HTR2A ag | CHO-K1 PathHunter beta-arrestin recruitment, luminescence; DMSO 0%, 30 µM serotonin 100% | activation, % at 7.6 µM | 2,300 tested, 19% active;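 active means mean activation across triplicates above the hit threshold derived in the original primary screen, cut at about 15% in these data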
* hit, by the source's call; / = no result shown.

SMILES | MOR-DOR ag | MOR-DOR inv ag | HTR5A inv ag | HTR2A ag | HTR5A ag | OPRM1 ag | m5-HT2A ag conf
O=C(c1ccc(CS(=O)c2cccc(Cl)c2)o1)N1CCN(c2ccccn2)CC1 (stereo not drawn) | 0.7 | -3.9 | -14.4 | 5.2 | 1.9 | / | /
CCCCCCn1cc(CN2CC(N3CCCC3)CS2(=O)=O)nn1 (stereo not drawn) | / | / | / | 20.3* | / | -0.6 | -4.3
Cc1cccc(NC(=S)NNC(=O)c2nn(C)cc2Cl)c1 | -3.5 | 19.9 | 5.8 | 0.0 | -0.5 | / | /
Cn1ncc(Br)c1NC(=O)Nc1ccccc1 | -1.7 | 8.4 | -19.9 | 14.4* | 5.3 | 1.0* | 7.6
CCC(=O)Nc1cc(C(=O)OC(C(=O)c2ccc(C)c(C)c2)c2ccccc2)ccc1C (stereo not drawn) | -1.3 | 6.3 | 2.6 | -7.0 | -2.0 | / | /
CC(=O)c1ccc(N2CCN(C(=O)C3CCN(S(=O)(=O)c4ccc5c(c4)CC(C)N5C(C)=O)CC3)CC2)cc1 (stereo not drawn) | 0.4 | -1.9 | -3.7 | 15.9* | -1.8 | -0.4 | 1.5
O=C(NCCS(=O)(=O)N1CCN(c2ccccc2F)CC1)c1ccc(Cl)cc1 | 1.2 | -8.2 | 5.1 | -2.6 | 1.3 | / | /
CN(C)c1ccc(/C=N/N2CCN(Cc3ccccc3Cl)CC2)cc1 | -5.2 | 25.9 | 15.1 | 3.7 | -2.8 | / | /
Cc1nc2ccccc2n1CC(=O)OCC(=O)NCc1ccccc1 | -1.5 | 7.6 | -2.4 | 14.7* | 0.9 | 0.0 | 3.5
CCCNC(=O)c1cc(Cl)c(NC(=O)C2=CSCCO2)cc1OC | -2.0 | 10.1 | -4.8 | -2.1 | -2.0 | / | /
Cc1ccccc1NC(=S)NC(NC(=O)c1ccco1)C(Cl)(Cl)Cl (stereo not drawn) | -1.8 | 9.7 | 6.4 | 16.8* | -1.0 | -0.6 | -5.6
CC(C)OC(=O)CC1C(=O)NCCN1C(=O)COc1ccc(C(C)(C)C)cc1 (stereo not drawn) | -0.2 | 1.3 | -7.8 | -1.3 | 3.2 | / | /
CCC1CCCCN1CCCNC(=O)c1ccc(CS(=O)(=O)Cc2ccc(Cl)cc2)o1 (stereo not drawn) | 0.1 | -0.6 | -16.3 | -1.3 | 4.0 | / | /
Cc1ccccc1S(=O)(=O)N(C)C[C@@H]1OCc2ccccc2-c2c(n(C)c3ccccc23)C(=O)N([C@H](C)CO)C[C@@H]1C | / | / | / | 56.3* | / | -0.3 | 3.6
Cn1c(N)c(C(=O)COC(=O)CNC(=O)c2ccc(Cl)cc2Cl)c(=O)n(C)c1=O | -1.5 | 8.0 | -6.4 | 14.5* | 1.6 | -0.3 | -1.7
O=C(CC12CC3CC(CC(C3)C1)C2)NC1CC1 | -3.4 | 16.6 | 3.5 | 4.9 | -1.3 | / | /
O=C(NCC1CCCCC1)c1cccc(Br)c1 | 1.7 | -11.8 | 8.0 | 6.1 | -1.2 | / | /
CC(C)C[C@H]1CNC(=O)C(=O)N1C[C@@H]1CCCN1C[C@H](Cc1ccccc1)N1C[C@H](Cc2ccccc2)N(CC2CCCCC2)C(=O)C1=O | / | / | / | -8.2 | / | / | /
Cc1ccc(S(=O)(=O)N2CCCC2)cc1C(=O)O | -1.2 | 6.8 | -10.9 | 7.6 | 1.7 | / | /
CCOC(=O)C1(C)Oc2ccccc2C(C(=O)OC)=C1C(=O)OC (stereo not drawn) | -1.9 | 9.7 | -11.0 | 19.7* | 3.0 | -0.7 | -3.9
CCOc1ccc(NC(=O)N2CCN(c3nc4ccccc4s3)CC2)cc1 | 4.3 | -24.1 | -51.7 | 29.9* | 2.8 | -0.3 | 0.0
O=Nc1c(O)n(Cc2cccc(C(F)(F)F)c2)c2ccccc12 | 4.7 | -23.5 | -7.8 | 16.1* | 12.1 | 0.7* | 2.8
COCCCn1c(=O)c2sccc2n2c(CCCC(=O)NCc3ccccc3)nnc12 | -2.6 | 13.6 | 11.0 | -4.4 | -2.9 | / | /
CC(=O)OC1C=CCC2C(=O)c3cccc(O)c3C(O)C12 (stereo not drawn) | 2.6 | -13.2 | 7.1 | 16.7* | -1.8 | -0.2 | -0.2
Cc1[nH]c2ccccc2c1C(c1ccccn1)N1CCC(C(N)=O)CC1 (stereo not drawn) | 1.7 | -9.7 | -10.9 | 17.1* | 4.3 | 0.2 | -4.9
SMILES | MOR-DOR ag | MOR-DOR inv ag | HTR5A inv ag | HTR2A ag | HTR5A ag | OPRM1 ag | m5-HT2A ag conf
CC1=C(C(=O)N(C(C)C)C(C)C)CC(CC(=O)NCCN2CCOCC2)C(=O)N1CCC1=CCCCC1 (stereo not drawn) | / | / | / | 15.8* | / | -0.3 | -4.1
CCN(C(=O)c1cccs1)c1nc(-c2ccc(OC)cc2)cs1 | -1.6 | 8.6 | 10.3 | -2.5 | -3.7 | / | /
CCN(CC)S(=O)(=O)c1ccc2[nH]c(=O)cc(C(=O)NCc3ccccc3)c2c1 | -1.4 | 7.3 | -15.2 | 9.6 | 5.7 | / | /
CC(C)CC1(C)NC(=O)N(CC(=O)Nc2ccc3c(c2)CCC3)C1=O (stereo not drawn) | -0.4 | 2.0 | -24.4 | 2.0 | 2.1 | / | /
COc1ccc(-n2nnnc2/C=C\Nc2ccc(C)cc2)cc1 | -1.2 | 6.1 | 10.7 | 4.1 | -1.9 | / | /
Cc1cc(S(=O)(=O)Nc2cccnc2)c(C)s1 | -1.2 | 6.7 | -23.7 | 20.7* | -1.5 | -0.5 | -1.2
CCCCCCSc1cc(C)nc2ncnn12 | 0.0 | -0.1 | -10.8 | 21.0* | 0.6 | 0.0 | 4.4
NC(=O)c1c(NC(=O)c2ccccc2C(=O)O)sc2c1CCCC2 | -2.4 | 11.9 | -29.7 | 3.8 | 0.9 | / | /
CC(C)c1ccc(OCCCCCN2CCOCC2)cc1 | -0.3 | 1.5 | 16.4 | -4.8 | -4.6 | / | /
COc1cc(/C=C2\C(=N)N3N=C(S(C)(=O)=O)SC3=NC2=O)ccc1OCCOc1ccc(C)cc1 | -3.8 | 16.8 | -0.7 | 15.6* | 0.2 | -0.8 | -2.5
CC(=O)/C(C(=N)N1CCN(c2cccc(Cl)c2)CC1)=C(\C)O | -1.6 | 9.2 | -4.2 | 17.9* | 1.6 | -0.6 | -1.7
COc1cc(/C=C(/C#N)c2nc3ccccc3[nH]2)ccc1OCc1ccc(C(=O)O)o1 | 3.3 | -17.0 | 2.4 | 19.2* | 2.1 | 1.7* | -2.1
O=C(Cn1cnc2ccccc2c1=O)N1CCN(Cc2ccc3c(c2)OCO3)CC1 | -0.3 | 1.6 | -17.6 | 15.2* | 6.4 | -0.5 | 46.8*
Cc1ncc(C(=O)O)c(C(=O)O)c1N | -3.0 | 16.7 | -5.5 | 10.1 | 1.4 | / | /
CCOC(=O)c1ccc(NC(=O)CSCC(=O)OCC(=O)c2ccccc2)cc1 | -1.3 | 7.0 | -11.4 | 14.9* | -1.2 | -0.2 | -2.9
Cn1cnc([N+](=O)[O-])c1S(=O)(=O)Oc1cccc2ccccc12 | -4.7 | 24.3 | 21.5 | -1.6 | -5.3 | / | /
CCCCn1nnnc1C(c1cc2ccccc2o1)N(CCC#N)Cc1ccccc1 (stereo not drawn) | / | / | / | -6.5 | / | / | /
CCOc1cccc(/C=C/c2ccc3cccc(O)c3n2)c1O | 5.6 | -28.9 | 18.2 | -4.9 | -5.0 | / | /
CCC(C(=O)NCC1CCCO1)N(Cc1ccc(F)cc1)C(=O)CNS(=O)(=O)c1ccccc1 (stereo not drawn) | 2.3 | -15.9 | 3.7 | -6.4 | 7.3 | / | /
CCOc1ccc2oc(C(=O)Nc3ccc4c(c3)OCO4)c(C)c2c1 | 1.1 | -6.4 | -1.4 | -11.9 | 0.6 | / | /
O=C(NCc1ccc2c(c1)OCO2)C1CCC(CNc2c(N3CCCC3)c(=O)c2=O)CC1 (stereo not drawn) | -1.9 | 11.4 | -6.0 | 14.4* | 2.0 | -0.5 | -2.3
